Assay results published in PubChem BioAssay.
The source made the active and inactive calls.

Tests used:
[1] = small molecules captured by biotinylated probe aFSTL3 – biochemical, small-molecule microarray, fluorescence 635/667, stem cell growth factor project, primary screen (AID 1064); conditions: higher = more signal;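 further: measures binding of the biotinylated anti-FSTL3 antibody to printed compounds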
[2] = binders from COS7 lysate, DM2A8 probe, primary screen, torsin A project, cell lysate, small-molecule microarray, fluorescence 635/667 (AID 1065); conditions: higher = more signal, COS7 lysate expressing mutant human TOR1A
[3] = small molecules captured by biotinylated probe aFGF2 – biochemical, small-molecule microarray, fluorescence 635/667, stem cell growth factor project, primary screen (AID 1067); conditions: higher = more signal;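 further: measures binding of biotinylated aFGF2 protein to printed compounds on slides; z-score merges feature fluorescence and signal-to-noise across triplicate slides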
[4] = small molecules captured by biotinylated probe aFGF10 – biochemical, small-molecule microarray, fluorescence 635/667, stem cell growth factor project, primary screen (AID 1071); conditions: higher = more signal;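 further: score merges 667 nm spot intensity and signal to noise from triplicate slides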
[5] = target: Neurogenic locus notch homolog protein 2 (Homo sapiens) (UniProt Q04721); assay: small molecules binding Notch2 protein – biochemical, small-molecule microarray, 635 nm fluorescence, stem cell growth factors, primary screen (AID 1073); conditions: higher = more signal
[6] = target: Pro-neuregulin-1, membrane-bound isoform (Homo sapiens) (UniProt Q02297); assay: small molecules binding neuregulin-1 protein – biochemical, small-molecule microarray, fluorescence 635/667, psychiatric disease protein project, primary screen (AID 1075); conditions: NRG1 binding, 635 nm fluorescence, higher = more signal;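 further: score combines 667 nm spot fluorescence with signal to noise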
[7] = tested on: Neuregulin-1 EGF-like domain; assay: small molecules binding NRG1 EGF domain – biochemical, small-molecule microarray, 635 nm fluorescence, primary screen (AID 1081); conditions: higher = more signal;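 further: binding of the protein to compounds printed on small-molecule microarray slides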
[8] = FRG1 expression reporter modulators in myotubes – cell-based, C2C12 myotubes, firefly/Renilla luciferase, luminescence, FRG1 inhibition for FSHD, primary screen (AID 1084); conditions: FRG1 promoter luciferase, higher = more signal, called active from +8 up or from −8 down
[9] = small molecules captured by biotinylated probe aFST – biochemical, small-molecule microarray, fluorescence 635/667, stem cell growth factor project, primary screen (AID 1086); conditions: higher = more signal;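 further: score merges 667 nm fluorescence with signal-to-noise of each printed compound spot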
[10] = binders of probe aHhip on microarray, primary screen, stem cell growth factor project, biochemical, small-molecule microarray, fluorescence 635/667 (AID 1087); conditions: higher = more signal;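 further: score merges spot fluorescence at 667nm with spot signal to noise ratio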
[11] = tested on: PRMT1 (protein arginine N-methyltransferase 1); assay: small molecules binding arginine methyltransferase PRMT1 – biochemical, small-molecule microarray, 635 nm fluorescence, primary screen (AID 1088); conditions: higher = more signal;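 further: binding of Prmt1 protein to compounds spotted on small-molecule microarray slides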
[12] = growth effects on S. cerevisiae YJM789 – YJM789 clinical isolate, OD600, 24 h, basal, primary screen (AID 1089); conditions: higher = more signal, called active from +8 up or from −8 down;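 further: growth of clinical yeast isolate S. cerevisiae YJM 789 seeded 1000 cells per well; test concentration not given here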
[13] = S. pombe growth modifiers, basal conditions – strain 972, OD600, 24 h, no modulator, primary screen (AID 1090);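 further: basal condition with compound alone and no growth modifier present; test concentration not given here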; conditions: S. pombe 972 growth, higher = more signal, called active from +8 up or from −8 down
[14] = budding yeast growth modifiers under rapamycin – strain BY4716, OD600, 96 h, primary screen (AID 1091); further: test concentration not given here; conditions: S. cerevisiae BY4716 + rapamycin, higher = more signal, called active from +8 up or from −8 down
[15] = target: Torsin-1A-interacting protein 2 (Homo sapiens) (UniProt Q8NFQ8); assay: small molecules binding lysate-expressed LULL1 – cell lysate, human LULL1 lysate, 635/667 nm fluorescence, primary screen (AID 1092); conditions: small-molecule microarray, hLULL1 lysate binding, 635 nm fluorescence; higher = more signal;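 further: probe is lysate of COS7 cells overexpressing human LULL1; score merges per-feature 667 nm fluorescence with signal-to-noise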
[16] = optical density change of DRC41 E. coli – strain DRC41, OD650, 24 h, E. coli filamentation project, primary screen (AID 1093);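 further: MC1000 strain lacking acrAB efflux and sulA so SOS filamentation is blocked; test concentration not given here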; conditions: E. coli DRC41 growth, higher = more signal, called active from +8 up or from −8 down
[17] = probe aLefty2 binding to arrayed compounds – biochemical, biotinylated probe, 635/667 nm fluorescence, primary screen (AID 1094); conditions: small-molecule microarray, higher = more signal;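 further: score merges spot fluorescence near 667 nm with spot signal-to-noise ratio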
[18] = tested on: Noggin (protein binding on small-molecule microarray); assay: small molecules binding Noggin protein – biochemical, 635/667 nm fluorescence, primary screen (AID 1095); conditions: 635 nm fluorescence, higher = more signal;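 further: score merges 667 nm feature fluorescence with signal to noise over triplicate slides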
[19] = target: Neurogenic locus notch homolog protein 3 (Homo sapiens) (UniProt Q9UM47); assay: small molecules binding NOTCH3 protein – biochemical, 635/667 nm fluorescence, primary screen (AID 1096); conditions: small-molecule microarray, 635 nm fluorescence, higher = more signal
[20] = probe aEGFR binding to arrayed compounds – biochemical, biotinylated probe, 635/667 nm fluorescence, primary screen (AID 1097); conditions: small-molecule microarray, higher = more signal;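 further: probe is a biotinylated anti-EGFR antibody binding compounds printed on slides; score combines fluorescence near 667 nm and signal to noise of each spot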

Sequence of Torsin-1A-interacting protein 2 (Homo sapiens) (Q8NFQ8 whole entry, looked up): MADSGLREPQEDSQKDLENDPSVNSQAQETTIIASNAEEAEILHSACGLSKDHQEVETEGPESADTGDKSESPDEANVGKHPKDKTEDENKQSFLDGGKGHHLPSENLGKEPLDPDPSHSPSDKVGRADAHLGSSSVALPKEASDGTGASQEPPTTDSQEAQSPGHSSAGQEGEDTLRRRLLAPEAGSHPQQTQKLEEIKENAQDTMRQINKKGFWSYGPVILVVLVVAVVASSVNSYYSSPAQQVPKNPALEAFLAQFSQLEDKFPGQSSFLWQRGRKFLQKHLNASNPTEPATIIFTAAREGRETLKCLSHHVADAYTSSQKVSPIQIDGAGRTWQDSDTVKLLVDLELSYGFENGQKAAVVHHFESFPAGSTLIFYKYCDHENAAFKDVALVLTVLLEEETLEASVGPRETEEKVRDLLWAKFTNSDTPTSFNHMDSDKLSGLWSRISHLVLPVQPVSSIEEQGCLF
Sequence of Neurogenic locus notch homolog protein 3 (Homo sapiens) (Q9UM47 whole entry, looked up): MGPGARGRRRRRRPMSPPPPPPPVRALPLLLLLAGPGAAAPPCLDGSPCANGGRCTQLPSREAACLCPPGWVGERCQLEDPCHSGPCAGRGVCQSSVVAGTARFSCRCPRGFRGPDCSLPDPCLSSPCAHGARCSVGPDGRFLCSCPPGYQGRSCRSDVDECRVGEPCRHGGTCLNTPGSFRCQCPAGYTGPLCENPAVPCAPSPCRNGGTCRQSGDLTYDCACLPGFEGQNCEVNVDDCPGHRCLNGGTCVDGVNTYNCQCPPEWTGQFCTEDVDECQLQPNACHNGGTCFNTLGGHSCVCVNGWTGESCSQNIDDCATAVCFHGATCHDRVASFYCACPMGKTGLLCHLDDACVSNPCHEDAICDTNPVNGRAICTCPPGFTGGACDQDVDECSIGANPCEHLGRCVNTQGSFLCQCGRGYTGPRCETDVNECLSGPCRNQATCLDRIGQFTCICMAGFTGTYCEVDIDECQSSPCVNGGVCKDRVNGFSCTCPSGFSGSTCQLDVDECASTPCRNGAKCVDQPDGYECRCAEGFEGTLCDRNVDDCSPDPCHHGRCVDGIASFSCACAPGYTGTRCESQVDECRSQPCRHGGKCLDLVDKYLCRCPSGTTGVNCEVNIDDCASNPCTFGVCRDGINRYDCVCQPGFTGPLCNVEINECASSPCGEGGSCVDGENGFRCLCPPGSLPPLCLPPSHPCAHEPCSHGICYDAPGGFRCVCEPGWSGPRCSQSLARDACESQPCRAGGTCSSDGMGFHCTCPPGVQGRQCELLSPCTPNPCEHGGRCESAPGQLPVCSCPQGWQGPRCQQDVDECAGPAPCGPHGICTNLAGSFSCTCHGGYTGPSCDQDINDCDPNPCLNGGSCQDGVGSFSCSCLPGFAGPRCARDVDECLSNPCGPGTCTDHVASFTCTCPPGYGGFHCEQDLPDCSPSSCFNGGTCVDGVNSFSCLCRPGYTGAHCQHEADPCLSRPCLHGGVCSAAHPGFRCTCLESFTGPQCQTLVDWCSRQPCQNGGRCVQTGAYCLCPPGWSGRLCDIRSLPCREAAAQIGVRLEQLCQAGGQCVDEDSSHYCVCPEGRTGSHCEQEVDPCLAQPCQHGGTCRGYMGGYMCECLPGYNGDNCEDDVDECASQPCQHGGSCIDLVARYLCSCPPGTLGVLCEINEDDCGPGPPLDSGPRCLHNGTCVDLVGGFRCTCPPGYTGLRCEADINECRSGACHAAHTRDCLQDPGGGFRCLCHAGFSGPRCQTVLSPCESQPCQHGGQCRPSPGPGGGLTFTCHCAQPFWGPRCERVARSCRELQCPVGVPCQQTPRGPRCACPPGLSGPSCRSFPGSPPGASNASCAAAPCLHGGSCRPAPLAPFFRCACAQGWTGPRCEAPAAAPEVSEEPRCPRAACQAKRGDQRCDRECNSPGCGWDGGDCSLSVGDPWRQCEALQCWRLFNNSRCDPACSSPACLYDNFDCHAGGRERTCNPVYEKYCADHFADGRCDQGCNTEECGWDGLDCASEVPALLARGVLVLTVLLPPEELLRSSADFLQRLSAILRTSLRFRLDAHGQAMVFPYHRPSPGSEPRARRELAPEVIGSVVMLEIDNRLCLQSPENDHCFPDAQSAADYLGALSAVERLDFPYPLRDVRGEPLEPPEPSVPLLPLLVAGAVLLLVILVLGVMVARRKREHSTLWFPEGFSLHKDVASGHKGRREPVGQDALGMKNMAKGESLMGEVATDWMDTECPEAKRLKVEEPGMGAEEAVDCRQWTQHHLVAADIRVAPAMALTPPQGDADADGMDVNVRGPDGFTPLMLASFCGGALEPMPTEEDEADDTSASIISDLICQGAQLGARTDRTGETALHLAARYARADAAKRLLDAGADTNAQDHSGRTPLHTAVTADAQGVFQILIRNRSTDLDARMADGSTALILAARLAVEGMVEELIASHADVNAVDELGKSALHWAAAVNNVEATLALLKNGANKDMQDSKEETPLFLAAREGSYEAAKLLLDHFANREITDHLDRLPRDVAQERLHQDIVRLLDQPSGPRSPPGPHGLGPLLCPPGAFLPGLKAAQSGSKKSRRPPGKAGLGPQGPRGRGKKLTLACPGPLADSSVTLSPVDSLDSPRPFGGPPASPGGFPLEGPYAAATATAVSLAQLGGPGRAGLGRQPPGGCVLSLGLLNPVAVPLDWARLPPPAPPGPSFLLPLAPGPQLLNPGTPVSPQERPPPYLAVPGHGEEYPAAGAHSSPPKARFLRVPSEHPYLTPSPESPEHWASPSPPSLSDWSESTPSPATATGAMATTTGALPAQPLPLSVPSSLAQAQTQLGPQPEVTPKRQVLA
Sequence of Pro-neuregulin-1, membrane-bound isoform (Homo sapiens) (Q02297 whole entry, looked up, the tested form may be a part, canonical isoform): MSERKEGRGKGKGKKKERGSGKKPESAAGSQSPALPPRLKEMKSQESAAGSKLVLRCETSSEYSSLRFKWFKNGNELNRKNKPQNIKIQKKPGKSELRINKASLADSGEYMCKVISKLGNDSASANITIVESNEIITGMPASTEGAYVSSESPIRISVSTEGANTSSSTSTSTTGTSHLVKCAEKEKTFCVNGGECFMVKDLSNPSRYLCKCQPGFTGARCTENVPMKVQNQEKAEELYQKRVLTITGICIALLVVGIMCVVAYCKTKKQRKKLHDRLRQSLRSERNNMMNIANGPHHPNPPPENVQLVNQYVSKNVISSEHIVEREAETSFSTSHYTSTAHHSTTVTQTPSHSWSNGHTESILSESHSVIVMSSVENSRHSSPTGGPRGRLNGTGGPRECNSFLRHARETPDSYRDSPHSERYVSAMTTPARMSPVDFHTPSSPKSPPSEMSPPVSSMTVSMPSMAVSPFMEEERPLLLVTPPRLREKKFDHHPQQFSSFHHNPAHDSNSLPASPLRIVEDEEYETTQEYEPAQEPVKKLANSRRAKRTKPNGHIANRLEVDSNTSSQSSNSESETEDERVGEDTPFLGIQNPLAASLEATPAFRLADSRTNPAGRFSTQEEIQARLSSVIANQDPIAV

Row | SMILES | composite z-score [1] | composite z-score [2] | composite z-score [3] | composite z-score [4] | composite z-score [5] | composite z-score [6] | composite z-score [7] | z-score [8] | composite z-score [9] | composite z-score [10] | composite z-score [11] | z-score [12] | z-score [13] | z-score [14] | composite z-score [15] | z-score [16] | composite z-score [17] | composite z-score [18] | composite z-score [19] | composite z-score [20]
1 | CCCCN1CC=CC23O[C@@H]4/C=C\CCCOC(=O)C4[C@H]2C(=O)N(C(CO)C(C)C)[C@@H]3C1=O (stereo not given in full) | -0.1 | 0.0253 | -0.101 | 0.728 | -0.185 | -0.164 | 1.47 | 0.723 (inactive) | -0.228 | -0.236 | -0.385 | 0.383 (inactive) | -0.74 (inactive) | 0.0577 (inactive) | 0.601 | -0.714 (inactive) | -0.165 | -0.21 | -0.754 | 0.371
2 | COC(=O)[C@H](Cc1ccccc1)N1CC2=CCCC=C[C@@H]2[C@H]1[C@H](O)Cc1ccccc1 | -0.22 | 0.0803 | -0.103 | 0.311 | -0.0146 | 0.112 | 0.667 | 0.569 (inactive) | 0.0599 | -0.0427 | 0.438 | -1.09 (inactive) | -2.01 (inactive) | -0.172 (inactive) | 0.626 | -0.496 (inactive) | -0.0632 | 1.15 | 0.215 | -0.111
3 | CC(C)(C)N1CC=CC23O[C@@H]4C=CCOC(=O)[C@@H]4[C@H]2C(=O)N(CCO)[C@@H]3C1=O (stereo not given in full) | 0.56 | -0.483 | -0.206 | -0.437 | -0.638 | 1.87 | 1.66 | 0.639 (inactive) | -0.633 | -0.274 | 0.717 | 0.573 (inactive) | -0.0445 (inactive) | 0.514 (inactive) | 1.34 | -0.594 (inactive) | -0.284 | -1.6 | -0.337 | -0.205
4 | C[C@@H]1NC(=O)C([C@@H](C)OCc2ccccc2)NC(=O)[C@@]23C(=O)N[C@@H](Cc4ccccc4)C2[C@H](C)[C@@]2(C)O[C@H]2C3/C=C/C/C=C\CNC1=O (stereo not given in full) | -0.439 | -0.328 | -0.0578 | 0.341 | -0.0879 | 0.671 | 0.503 | -0.116 (inactive) | -0.502 | -0.236 | -0.448 | 0.35 (inactive) | -0.258 (inactive) | 0.186 (inactive) | -0.327 | -1.07 (inactive) | -0.205 | -0.0322 | 0.177 | -0.109
